Screening data deposited in PubChem BioAssay by National Center for Advancing Translational Sciences (NCATS).
This is a sample that favours compounds with a hit; in the whole collection about 12% have one here.
JMJD2A Tudor = inhibitors of human JMJD2A Tudor domain. AlphaScreen JMJD2A-Tudor / H3K4me3 peptide binding. AID 504339. Potency, µM (doses to about 114 µM), inactives show at the highest dose activity change, negative = inhibition, actives largely listed as inhibitors. 4.4% of 390,000 active. O75164; further: on the % scale 0 is the no-effect control and ±100 the full control effect; nearly all actives have a fitted effect of over 50% in size
G9a inh = G9a (human) methyltransferase inhibition. Potency, µM (series often up to 102 µM), for inactives: at the highest dose activity, negative = inhibition, usual class: inhibitors. Q96KQ7. 8.8% of 350,000 active. AID 504332. G9a H3K9 monomethylation, AlphaScreen, 2 h; further: on the % scale 0 is the no-effect control and ±100 the full control effect; nearly all actives have a fitted effect of over 75% in size
Target sequence (Q96KQ7 913-1193 limits assumed): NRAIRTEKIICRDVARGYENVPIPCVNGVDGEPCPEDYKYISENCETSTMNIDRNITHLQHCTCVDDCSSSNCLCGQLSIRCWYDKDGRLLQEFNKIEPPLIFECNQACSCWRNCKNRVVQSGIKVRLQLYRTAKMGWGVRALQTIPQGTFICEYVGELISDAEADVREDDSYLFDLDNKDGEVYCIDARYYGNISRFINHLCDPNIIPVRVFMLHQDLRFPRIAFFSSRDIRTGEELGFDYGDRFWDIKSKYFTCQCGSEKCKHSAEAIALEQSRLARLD
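Step 1: enzyme (final 20 nM) with compound, 15 min RT. Step 2: substrate peptide 500 nM and SAM 20 uM, 2 h RT. Step 3: anti-H3K9me1 antibody and AlphaScreen beads, 10 min, then plate read.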
HP1b chromo inh = inhibitors of HP1-beta chromodomain binding to methylated histone tails | Potency, µM (titrated, usually from 114 µM), for the others: at the highest dose activity change, negative = inhibition, most hits filed as inhibitors | AlphaScreen HP1-beta / biotin-H3K9me3 peptide binding | 0.56% of 390,000 active | AID 540317; further: nearly all actives have a fitted effect of over 70% in size
Target sequence (P83916 whole entry, looked up): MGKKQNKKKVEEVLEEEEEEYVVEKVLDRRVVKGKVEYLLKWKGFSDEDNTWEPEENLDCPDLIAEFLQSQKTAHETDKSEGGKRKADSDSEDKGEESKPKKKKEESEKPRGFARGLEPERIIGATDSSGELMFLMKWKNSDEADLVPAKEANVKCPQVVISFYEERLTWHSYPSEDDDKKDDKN
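AlphaScreen: HP1-beta (50 nM) preformed 30 min with biotin-H3(1-18)K9me3 peptide (50 nM) in PBS pH 7.4, 0.01% Tween-20. Compound added for 30 min at RT, then streptavidin donor/nickel chelate acceptor beads (10 ug/mL) for 30 min.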
L3MBTL1 block = L3MBTL1 (human) inhibition; AlphaScreen L3MBTL1–H3K9me1 peptide binding; Potency, µM (titrated, usually from 57.1 µM), for the others: at the highest dose activity, negative = inhibition, usual class: inhibitors; 0.66% of 230,000 active; AID 485360; further: on the % scale 0 is the no-effect control and ±100 the full control effect; nearly all actives have a fitted effect of over 60% in size
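Displacement of a biotinylated histone H3(1-15) peptide monomethylated at Lys9 (75 nM) from L3MBTL1 (50 nM) was measured by AlphaScreen after a 30 min room-temperature compound incubation; cefsulodin titration served as intraplate control.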
BAZ2B block = blocks human BAZ2B; Q9UIF8; AlphaScreen BAZ2B-H3K14Ac peptide displacement; Potency, µM (top dose mostly 114 µM), for inactives: at the highest dose activity change, negative = inhibition, usual class: inhibitors; 4.4% of 360,000 active; AID 504333; further: on the % scale 0 is the no-effect control and ±100 the full control effect; nearly all actives have a fitted effect of over 60% in size
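AlphaScreen displacement: compounds (up to 110uM) incubated 30 min at room temperature with a preformed 50 nM BAZ2B/50 nM biotinylated H3K14Ac peptide complex in PBS pH 7.4 with Tween-20. Donor and acceptor beads at 10 ug/mL final added, 20 min light-protected before reading.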
Sfp PPTase inh = Sfp phosphopantetheinyl transferase inhibition. Potency, µM, for the others: largest response in the series, negative = inhibition, actives largely listed as inhibitors. 3.5% of 310,000 active. Q9F4F7. Biochemical Sfp PPTase activity, qHTS. AID 1490;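 further: the enzyme is Sfp with the accession as filed and its product quenches rhodamine fluorescence; 0% = enzyme reaction without inhibitor and -100% = no enzyme wells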
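Sfp 15 nM + cpd, 15 min RT; start w/ rhodamine-CoA 5 uM, BHQ-2-YbbR 12.5 uM (final); 50 mM Hepes pH 7.6, 10 mM MgCl2, 0.01% NP-40, 0.01% BSA; read 525/598 nm at 0 and 30 min.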
* marks the source's active call; other numbers are inactive results; ? = inconclusive; / = no result given; ! = not active in a repeat; [ ] = dose if it differs, or a comment. The call rests on the fitted dose curve; in most records, active means well fitted curve in the direction sought with a large enough effect; inconclusive means small, poorly fitted or top-dose-only effect, or another doubt; inactive means no such curve, though single readings can be large; an effect the other way counts as inactive or inconclusive. Potency means the concentration at half of the fitted maximal effect.

SMILES	JMJD2A Tudor	G9a inh	HP1b chromo inh	L3MBTL1 block	BAZ2B block	Sfp PPTase inh
C=CCNc1nc(-c2ccccn2)nnc1-c1ccccc1	35µM*	47%	46%	/	0.89µM*	?
COc1ccc(N2CCN(C(c3ccc(C)cc3)c3nnnn3C(C)(C)C)CC2)cc1 (centres undefined)	50µM*	/	-19%	/	/	/
Cc1ccc(N2C(=O)CSC23C(=O)N(CC(=O)NCCc2ccccc2)c2ccccc23)cc1 (centres undefined)	-19%	-1%[59 µM]	21%	/	5%[57.1 µM]	/
Cc1ccc(Nc2c(-c3ccccn3)nc3cccc(C)n23)cc1	-35%[11.4 µM]	20%[59 µM]	?	/	16µM*	8%
COc1ccc(OCC(=O)c2c(O)c3ccccc3oc2=O)cc1	20µM*	3.2µM*	18µM*	9%[11.4 µM]	?	20µM*
CC(=O)Nc1cc(O)c2nonc2c1O	25µM*	/	?	/	/	/
COc1ccc(-c2noc(C3CC(=O)N(c4ccc(C)c(F)c4)C3)n2)c(OC)c1 (centres undefined)	-21%	-1%[59 µM]	49%	/	-13%	/
CCCc1ccc(C2Sc3ccccc3NC3=C2C(=O)c2ccccc23)cc1 (centres undefined)	16µM*	7.9µM*	?	/	10µM*	/
Cc1cccc(-n2nc([N+](=O)[O-])c(=NCc3cccnc3)n2O)c1	-21%	/	11%	-7%	-13%	15%
CNc1sc(C(=O)c2ccc(F)cc2)c(N)c1-c1nc2ccccc2s1	?	8.9µM*	-29%	/	50µM*	-19%
NCCc1nnc(SCC(=O)c2ccc(Cl)cc2)o1	-3%	?	18%	-4%	-17%	56µM*
CCOc1ccc(NC(=O)c2cc(=O)c3cc(CC)ccc3o2)cc1	-25%	-6%[59 µM]	21%	/	-7%	/
CCN(CCO)Cc1cc(=O)oc2c(C)c(C)ccc12	-15%	50µM*	-1%	-3%	5%	-9%
O=C(CNC(=O)c1ccccc1)OC(C(=O)Nc1ccc2c(c1)OCO2)c1ccccc1 (centres undefined)	-27%	/	/	/	/	/
CCOC(=O)C1CCN(C(=O)Cn2cnc3sc(C)c(S(=O)(=O)N4CCCCC4)c3c2=O)CC1	-2%	50µM*	32%	/	6%	22%
O=C(c1ccc(F)cc1)N1CCC(N2CCOCC2)CC1	7.9µM*	10µM*	-54%	-4%	?	-15%
CC(C)(C)OC(=O)N1CCC(c2c(C(=O)Nc3ccc4c(c3)OCCO4)cnn2-c2ccccc2)CC1	-33%	?	6%	/	-8%[57.1 µM]	/
COC(=O)c1ccccc1NC(=O)/C=C/c1ccco1	-34%	5%[59 µM]	-16%	?	-11%	50µM*
CC(=O)Nc1ccc(NS(=O)(=O)c2ccc(CN3C(=O)c4cccnc4C3=O)cc2)cc1	-10%	12%	35%	/	79µM*	11%
CCC1CN(C(=O)N2CCC(C(=O)NCc3ccc(N(C)C)cc3)CC2)c2ccccc2O1 (centres undefined)	-21%	-29%[59 µM]	35%	/	-34%	/
CC(C)(C)C#CCn1c(/C=[N+](\[O-])C2CCCCC2)nc2ccccc21	?	/	24%	-18%	50µM*	7%
CCc1ccccc1NC(=O)Cn1c(=O)n(Cc2ccco2)c(=O)c2sc3ccccc3c21	-4%	-32%[59 µM]	30%	/	-9%	/
CC(C)c1ccc(NC(=O)CNCC(c2ccccc2)N(C)C)cc1 (centres undefined)	45µM*	35µM*	-14%	?	?	?
O=C(O)c1ccc(COc2ccc(CO)cc2Cl)cc1	-34%	-34%[12.7 µM]	14%	/	-26%	13%
CCOC(=O)c1c(C)oc2ccc(O)c(CN3CCCCC3)c12	-6%	1%[12.7 µM]	19%	2%	15%	-4%
SMILES	JMJD2A Tudor	G9a inh	HP1b chromo inh	L3MBTL1 block	BAZ2B block	Sfp PPTase inh
CCc1ccc(C(=O)c2cn(CC(=O)Nc3ccc(OC)c(Cl)c3)c3nc(C)ccc3c2=O)cc1	1%	4%[59 µM]	9%	/	1%	/
CN(C)Cc1cc(C(C)(C)C)cc(C(C)(C)C)c1O	-11%[11.4 µM]	7%[12.7 µM]	55%	2%	-1%	10%
CCOc1ccc(C(=S)N2CCOCC2)cc1OC	-8%	?	-15%	-4%	-3%	-13%
CCc1ccc(N(C(C)=O)c2nc(CCl)cs2)cc1	-7%	18µM*	45%	4%	-23%	-21%
O=C(CCS(=O)(=O)c1ccc(Br)s1)Nc1ccccc1Br	-20%	50µM*	1%	-13%	-33%	17%
CCC1CN(C(=O)Nc2ccccc2F)c2cc(C)ccc2O1 (centres undefined)	37%	-3%[59 µM]	73%	/	32%	/
O=C(NNc1ccc([N+](=O)[O-])cc1)C1C2CCCCC21 (centres undefined)	-20%	89µM*	22%	3%	-7%	1%
O=C(Nc1cc(Cl)ccc1N1CCOCC1)c1ccc(Br)o1	-3%	25µM*	22%	/	?	-6%
OC1(c2ccc(OC(F)F)cc2)CSC(=Nc2cccnc2)N1Cc1ccco1 (centres undefined)	?	-36%	12%	-1%	?	1%
C/C(=N\NC(=O)c1ccccn1)C12CC3CC(CC(C3)C1)C2	?	?	36%	2%	50µM*	6%
Cc1ccccc1NC(=O)/C(C#N)=C/c1ccc(Cl)cc1Cl	-23%	-34%[59 µM]	4%	/	-31%	/
O=C(COc1ccccc1)N(Cc1cccnc1)c1nc2ccc(Cl)cc2s1	-27%	-2%[59 µM]	34%	/	-2%	/
NOCC(=O)O	22µM*	6µM*!	16%	19%	?	/
C=CCn1c(=O)c2c(nc(-c3ccc(S(=O)(=O)O)cc3)n2C)n(C)c1=O	?	12µM*	20%	/	/	6%
Cc1sc2nc(CSc3ccc([N+](=O)[O-])cc3)[nH]c(=O)c2c1C	/	?	/	8%	-2%	50µM*
Cc1ccn2c(c1)nc(=O)c1cc(S(=O)(=O)N3CCCCC3)c(Cl)cc12	-1%	-5%[59 µM]	42%	/	-15%	/
COc1cc2ccccc2cc1C(=O)Nc1ccc2oc(-c3ccc(F)cc3Cl)nc2c1	-15%	-19%[59 µM]	15%	/	1%	/
Cc1ccc(S(=O)(=O)Nc2cccc(C(=O)NCC3(N4CCCCC4)CCCCC3)c2)cc1F	-14%	?	-2%	2%	8%	/
COc1ccccc1-c1noc(-c2ccccc2C(=O)NCc2ccco2)n1	-14%	-3%[59 µM]	30%	-6%	-19%	-5%
